Most compounds without a hit are left out; they make up all but 5.7% or so of the library.
DAX1 inh-1: inhibitors of DAX1 repression of SF-1 activated StAR promoter. HEK293T StAR-luciferase reporter, SF-1/DAX-1 repression relief. inhibition, % at 6.8 µM. 370,000 compounds, 1.1% hits;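 active = inhibition above the mean over all tested compounds plus 3 SD, cut at about 3.6% in these data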;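 also: 0% = DAX-1 cells with DMSO and 100% = cells lacking DAX-1 with DMSO; higher inhibition means more luminescence from relief of DAX-1 repression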
AHR act: human AHR activation; P35869; 320,000 compounds, 2.5% hits; AHR-responsive luciferase reporter cells, luminescence; activation, % at 5 µM; AID 2796; in the data active = activation above about 47%;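 also: 0% = vehicle wells and 100% = reference agonist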
Target sequence (P35869 whole entry, looked up): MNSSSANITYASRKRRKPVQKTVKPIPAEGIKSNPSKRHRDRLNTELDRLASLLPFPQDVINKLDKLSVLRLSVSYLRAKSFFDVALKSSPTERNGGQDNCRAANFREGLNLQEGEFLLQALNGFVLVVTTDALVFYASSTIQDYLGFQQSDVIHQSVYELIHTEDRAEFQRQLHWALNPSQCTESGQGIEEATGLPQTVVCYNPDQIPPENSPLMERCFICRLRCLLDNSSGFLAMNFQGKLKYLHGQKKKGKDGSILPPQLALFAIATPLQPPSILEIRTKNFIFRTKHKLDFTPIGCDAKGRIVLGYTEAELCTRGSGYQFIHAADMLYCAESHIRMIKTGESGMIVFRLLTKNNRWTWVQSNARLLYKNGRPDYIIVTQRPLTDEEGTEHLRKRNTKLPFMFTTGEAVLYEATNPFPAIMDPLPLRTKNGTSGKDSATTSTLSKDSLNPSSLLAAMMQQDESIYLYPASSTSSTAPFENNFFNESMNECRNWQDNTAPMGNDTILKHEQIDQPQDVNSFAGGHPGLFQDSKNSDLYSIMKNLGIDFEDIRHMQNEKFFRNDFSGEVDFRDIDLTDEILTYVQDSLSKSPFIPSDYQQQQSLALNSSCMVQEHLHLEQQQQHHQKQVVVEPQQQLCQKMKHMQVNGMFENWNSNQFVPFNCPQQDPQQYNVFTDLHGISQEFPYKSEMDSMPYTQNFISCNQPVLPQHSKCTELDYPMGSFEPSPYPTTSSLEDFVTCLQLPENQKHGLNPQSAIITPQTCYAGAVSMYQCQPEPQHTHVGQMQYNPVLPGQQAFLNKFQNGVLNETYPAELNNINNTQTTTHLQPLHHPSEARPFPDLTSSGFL
hcDAF-12 act: activates DAF-12 receptor from parasite H. contortus; HEK293 hcDAF-12 lit1-tk-luc reporter, luminescence; 0% DMSO, 100% Δ7-dafachronic acid; activation, % at 6.8 µM; 370,000 compounds, 1.4% hits;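 active = activation above the mean of all tested compounds plus 3 SD, cut at about 5.5% in these data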;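 also: 100% = response to 3 µM Δ7-dafachronic acid high control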
DAX1 inh-2: NR0B1 (DAX1) inhibition; P51843; AID 504766; HEK293 Gal4-DAX1 luciferase reporter, luminescence; 340,000 compounds, 0.99% hits; inhibition, % at 6.75 µM;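 active = inhibition above the mean over all tested compounds plus 3 SD, cut at about 4.2% in these data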;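 also: 0% = DAX1-transfected cells with DMSO and 100% = empty-vector control cells with DMSO; inhibition shows as a rise in luminescence from relieved DAX1 repression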
ssDAF-12 act: S. stercoralis DAF-12 activation, primary screen | HEK293 ssDAF-12/GRIP1 lit1-tk-luc reporter, luminescence; % of 3 µM dafachronic acid response | activation, % at 6.8 µM | 370,000 compounds, 1% hits;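 active = activation above the mean over all tested compounds plus 3 SD, cut at about 0.9% in these data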;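 also: 0% = DMSO-only wells and 100% = 3 µM delta7-dafachronic acid wells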
hgDAF-12 ag: hgDAF-12 agonism, primary luciferase screen | activation, % at 6.8 µM | AID 687014 | 370,000 compounds, 1.8% hits | HEK293 GAL4-hgDAF12 UAS-luciferase reporter, agonist luminescence; normalized to butyrate control;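 active = activation above a cutoff set at the mean of all screened compounds plus 3 SD, cut at about 10% in these data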;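 also: 0% = DMSO wells and 100% = sodium butyrate wells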
DAX1 conf: NR0B1 (human) inhibition, confirmation; shares compounds with DAX1 inh-1; HEK293T StAR-promoter luciferase reporter, SF-1/DAX-1 repression; inhibition, % at 6.8 µM; 2,400 compounds, 87% hits; AID 652134;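 active = inhibition above the average of every tested compound plus 3 SD, cut at about 3.8% in these data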;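 also: 0% = DAX-1 cells with DMSO and 100% = no DAX-1 control cells with DMSO; active compounds raise luminescence by relieving repression of the StAR reporter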
SF1 AF2mut Luc: nonselective inhibitor or artifact in SF-1 mutant DAX1 counter-screen; 2,400 compounds, 78% hits; AID 652136; shares compounds with DAX1 inh-1; HEK293 StAR-luciferase, SF-1 AF2 mutant, luminescence; inhibition, % at 6.8 µM;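 active = inhibition above the mean of all tested compounds plus 3 SD, cut at about 3% in these data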;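 also: 0% = DAX-1 transfected cells with DMSO and 100% = cells without DAX-1 with DMSO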
* marks the source's active call; other numbers are inactive results; / = not tested or not shown.

SMILES	DAX1 inh-1	AHR act	hcDAF-12 act	DAX1 inh-2	ssDAF-12 act	hgDAF-12 ag	DAX1 conf	SF1 AF2mut Luc
CC(C)N1C(=S)N(Cc2ccco2)C(=O)C1CC(=O)Nc1ccccc1 (stereo unspecified)	0.4	4.7	-1.9	-0.9	-1.6	-1.7	/	/
Cc1ccccc1S(=O)(=O)N1C[C@H]2[C@H]3C(=O)N(C4CCCCC4)C(=O)[C@H]3CC(=O)[C@H]2[C@@H]1c1ccc(Cl)cc1	-2.6	/	-0.7	/	-1.7	1.9	/	/
CCCCNC(=O)C[C@@H]1C[C@@]2(C(=O)OCC)CCCC=C2N(CCc2ccc(OC)c(OC)c2)C1=O	5.2*	/	-1.4	/	-1.7	-1.7	1.4	-0.7
COc1cccc(/C=N\NS(=O)(=O)c2ccccc2)c1OC	0.0	-1.5	0.8	1.0	-0.9	-1.2	/	/
COC(=O)CSc1nnc(NC(=O)c2ccc3c(c2)OCO3)s1	4.7*	14.4	3.2	0.1	-0.2	7.1	8.7*	3.5*
O=C(Nc1ccc(Cl)cc1)N1CCC(c2ccccc2)C1 (stereo unspecified)	5.6*	-2.3	3.4	6.8*	0.7	12.0*	12.1*	6.6*
COc1ccc(-c2ocnc2C(=O)NCc2nn(-c3ccccc3)nc2C)cc1	-1.3	-7.1	-4.5	-3.6	-2.5	-5.2	/	/
CCOc1ccc(C(=O)COC(=O)c2nc3nccc(C)n3n2)cc1	4.9*	2.2	1.2	-0.3	-1.4	0.4	2.9	1.7
Cc1csc2nc(O)c(C(=O)NC3CCCCC3)c(=O)n12	2.4	5.2	-0.7	1.8	-1.0	3.2	/	/
CC(=Nc1ccccc1)C1=C(O)C(Cc2ccccc2)NC1=O (stereo unspecified)	8.2*	/	4.4	2.3	0.6	4.5	30.8*	-4.8
CS(=O)(=O)c1ccc(-c2csc(-c3cccnc3)n2)cc1	-0.1	-2.8	0.0	-0.5	-1.3	2.8	/	/
CC(C)(c1ccccc1)c1ccc(OCc2ccc(C(=O)O)o2)cc1	11.1*	/	4.0	2.4	0.4	9.4	5.3*	4.9*
Cc1nc2nc(-c3ccc(Cl)cc3)cn2nc1C	6.2*	36.7	5.1	-0.4	0.4	9.6	9.4*	2.9*
CCCCOCC1CN(CCCC)S(=O)(=O)c2c(F)cccc2O1 (stereo unspecified)	-0.8	/	-1.0	/	-1.0	0.5	/	/
COc1cc(/C=C/C(=O)OCC(=O)NCCC2=CCCCC2)cc(OC)c1OC	-1.7	0.2	-1.0	1.8	-1.2	0.3	/	/
CCCn1c(SCC(=O)NC2CCCCC2)nnc1-c1ccncc1	0.0	3.0	0.4	-0.8	-1.2	1.8	/	/
CC(=O)c1sc(NC(=O)c2ccc3c(c2)OCO3)nc1C	9.4*	23.6	4.0	2.3	-0.5	11.6*	9.5*	6.5*
COc1cc(C(=O)N/N=C(\C)c2ccc(NC(=O)Cc3ccccc3)cc2)ccc1O	6.9*	/	4.3	1.2	1.1*	7.6	6.2*	4.2*
O=C(Nc1ccc(Cl)cc1)Nc1ccccc1C(=O)O	5.3*	-0.4	4.2	-1.9	0.2	10.2	9.0*	4.0*
CC(C)c1cc(O)c(-c2ccccc2)c(=O)n1-c1ccc(Cl)cc1	0.1	-3.4	-1.6	1.0	-1.5	-1.1	/	/
CN(C)c1nc(N(C)C)nc(N(C#N)CN2C(=O)c3ccccc3S2(=O)=O)n1	0.9	0.8	-0.6	1.5	-1.3	1.2	/	/
Cc1ccc(S(=O)(=O)N(C)C)cc1NC(=S)N(C)C1CCN(C)CC1	0.1	1.9	-0.6	1.4	-0.7	-2.2	/	/
O=[N+]([O-])c1ccc(C=NN2CCCCCC2)cc1	6.7*	/	4.2	5.6*	0.3	9.5	6.9*	5.7*
O=C(NCCS(=O)(=O)NCCc1ccccc1)c1ccccc1	4.7*	3.2	1.1	0.6	-0.3	2.8	3.0	1.2
Cc1ccc(NC(=O)CSc2nnc(Cc3ccccc3)c(=O)[nH]2)c(C)c1	-1.3	-2.8	-1.3	0.8	0.5	-1.2	/	/
SMILES	DAX1 inh-1	AHR act	hcDAF-12 act	DAX1 inh-2	ssDAF-12 act	hgDAF-12 ag	DAX1 conf	SF1 AF2mut Luc
CCn1cc(/C=N/O)c(C)n1	-0.6	1.1	-0.1	0.5	-1.3	4.0	/	/
Cc1ccc(NC(=O)CCC(=O)c2cccs2)c(Br)c1	8.0*	-1.0	3.0	1.7	-0.2	7.1	7.6*	5.5*
O=C(c1ccncc1)N(c1ccc(N2CCOCC2)cc1)C(c1ccccc1)c1nc2ccccc2[nH]1 (stereo unspecified)	5.3*	/	6.2*	/	0.1	13.1*	7.7*	4.9*
Cc1ccc(S(=O)(=O)N2CCC(C(=O)Nc3ccncc3)CC2)cc1	1.1	1.2	-0.4	-1.1	-1.2	-1.6	/	/
CCCCC(=O)N1CCC(NS(=O)(=O)c2ccc3c(c2)CCN3C(C)=O)CC1	-1.7	/	-1.4	/	-1.7	-1.7	/	/
CCOC(=O)c1[nH]c2ccc(OCC)cc2c1NC(=O)CN1CCCC(C)C1 (stereo unspecified)	-0.7	38.9	-2.7	-0.6	-1.8	0.2	/	/
COc1cccc(C(=O)Nc2nnc(SCC(=O)Nc3ccc(NC(C)=O)cc3)s2)c1	10.2*	8.7	5.6*	1.2	0.2	8.6	9.1*	6.6*
Cc1ccc(C(=O)CSc2ncnc3ccccc23)o1	0.3	10.8	3.1	0.1	-0.1	7.7	/	/
COc1ccc(N=C2C(=S)N(c3ccc(OC)cc3)C(=NS(=O)(=O)c3ccccc3)N2c2ccccc2)cc1	8.2*	/	5.0	1.5	0.5	13.2*	1.5	4.2*
CC(C)CC1C(=O)N(Cc2cn(CCC3OCCCO3)nn2)CCS(=O)(=O)N1Cc1ccc(-c2cccc(N(C)C)c2)cc1 (stereo unspecified)	1.2	/	-0.8	3.0	-0.8	-0.3	/	/
CCOC(=O)c1c(C)[nH]c(N=Nc2cccc(C)c2)c1C	4.6*	-0.9	2.4	2.2	0.8	9.6	8.8*	3.9*
O=C1SC(SC(=Nc2ccccc2)Nc2ccccc2)C(=O)N1c1ccccc1 (stereo unspecified)	5.9*	6.2	2.7	3.3	0.4	13.4*	1.9	0.9
N/C(=N\OC(=O)CSc1ccccc1)c1ccccn1	7.0*	-6.3	0.7	2.1	0.0	10.1	5.3*	4.7*
O=C(NC(=S)NN1CCOCC1)c1cc(Br)ccc1Cl	5.2*	-0.9	1.4	0.3	-0.5	0.0	0.3	0.5

High-throughput results: PubChem, The Scripps Research Institute Molecular Screening Center
